# Laboratory results taken from PubChem BioAssay (NCATS).
# Results filed as inconclusive are left out. Calls of active or inactive are those of the source. The call rests on the fitted dose curve; in most records, active means well fitted cell-killing curve with a large enough effect; inconclusive means small, poorly fitted or top-dose-only effect, or effect the other way; inactive means flat fitted curve, though single readings scatter.
# Test system: C33A
# Experiment: Primary qHTS to identify gynecologic anti-cancer compounds using libraries of approved drugs and bioactive compounds (AID 1345084); further: nearly all actives have a fitted effect of over 55% in size
# Details: Gynecologic cancer cell panel viability, ATPlite luminescence, 48 h; series mostly up to 57.5 µM; activity change, negative = cytotoxicity: at the top concentration
# In short: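 In this quantitative HTS, cell killing is estimated from loss of ATP-dependent luciferase light. Cells see five compound concentrations over a 48 h exposure.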
# On the % scale 0 is the no-effect control and ±100 the full control effect.
SMILES,"activity change, negative = cytotoxicity",Potency
COc1c(OC2OC(CO)C(O)C(O)C2O)ccc(O)c1C(=O)OCc1ccccc1O[C@@H]1O[C@H](CO)[C@@H](O)[C@H](O)[C@H]1O (stereo partly specified),-4.38% [at 25.3 µM] (inactive),–
CC1CCC2(C(=O)OC3OC(CO)C(O)C(O)C3O)CCC3(C)C(=CCC4C5(C)CC(O)C(O)C(C)(C(=O)O)C5CCC43C)C2C1(C)O (stereo unspecified),-0.74% [at 25.3 µM] (inactive),–
CC(=O)O[C@@H]1[C@H]2[C@@H](OC(=O)c3ccccc3)[C@@H](C)C[C@]2(O)[C@H](OC(C)=O)[C@@]2(C)[C@@H]3CC(C)(C)C(=O)[C@]3(OC(C)=O)C[C@@]12C,11.4% [at 25.3 µM] (inactive),–
Cc1[nH]cnc1C1CCN(c2nc3cccc4c3n2CCC4=O)CC1,4.61% (inactive),–
CN1CC[C@@H](NC(=O)Nc2ccc(C#N)cc2)C[C@@H]1c1nc2ccccc2[nH]1,17.1% (inactive),–
CC1=C2C(=O)O[C@@H](c3ccoc3)[C@]2(C)CCC1,–,inactive
COc1ncc(-c2ccc3c(Nc4cc(Oc5cc(F)cc(F)c5)cc(C(=O)O)c4)c(S(=O)(=O)NC4CC4)cnc3c2)c(OC)n1,9.17% (inactive),–
C=C1CCC(OC(C)=O)C2(C)CC3(O)OC(=O)C(C)=C3CC12 (stereo unspecified),-8.12% (inactive),–
C=C1CC[C@H]2[C@@](C)(CCC[C@@]2(C)C(=O)O)[C@@H]1CCC(C)CCO (stereo partly specified),-5.54% [at 38.5 µM] (inactive),–
CC1CCC2(C(=O)OC3OC(CO)C(O)C(O)C3O)CCC3(C(=O)O)C(=CCC4C5(C)CCC(OC6OC(C)C(O)C(O)C6O)C(C)(C)C5CCC43C)C2C1C (stereo unspecified),-3.3% [at 25.3 µM] (inactive),–
CCC(C)/C=C(C)/C=C/C1=CC2=C(Cl)C(=O)C(C)(OC(C)=O)C(=O)C2=CN1C1CCCCN(C(CCC(N)=O)C(=O)O)C1=O (stereo unspecified),-0.889% [at 25.3 µM] (inactive),–
